SARS 3CLpro inh – SARS-CoV 3CLpro protease inhibitors, primary screen, biochemical, quenched FRET. Replicase polyprotein 1ab (Severe acute respiratory syndrome coronavirus), P0C6X7. recombinant SARS-CoV 3CLpro, quenched FRET peptide cleavage. inhibition, % at 6 µM. hit rate 0.14% among 290,000. AID 1706, 2009; in the data active = inhibition above about 12%
Anthrax LF prot – Bacillus anthracis LF protease inhibitors, primary screen, biochemical, multiplex microsphere, MLPCN library | Lethal factor (Bacillus anthracis), P15917 | multiplex microsphere protease cleavage assay | inhibition, % at 10 µM | hit rate 0.12% among 360,000 | AID 588501, 2011; note: plate controls were buffer without enzyme for full effect and enzyme alone for no effect
Target sequence (P15917 whole entry, looked up): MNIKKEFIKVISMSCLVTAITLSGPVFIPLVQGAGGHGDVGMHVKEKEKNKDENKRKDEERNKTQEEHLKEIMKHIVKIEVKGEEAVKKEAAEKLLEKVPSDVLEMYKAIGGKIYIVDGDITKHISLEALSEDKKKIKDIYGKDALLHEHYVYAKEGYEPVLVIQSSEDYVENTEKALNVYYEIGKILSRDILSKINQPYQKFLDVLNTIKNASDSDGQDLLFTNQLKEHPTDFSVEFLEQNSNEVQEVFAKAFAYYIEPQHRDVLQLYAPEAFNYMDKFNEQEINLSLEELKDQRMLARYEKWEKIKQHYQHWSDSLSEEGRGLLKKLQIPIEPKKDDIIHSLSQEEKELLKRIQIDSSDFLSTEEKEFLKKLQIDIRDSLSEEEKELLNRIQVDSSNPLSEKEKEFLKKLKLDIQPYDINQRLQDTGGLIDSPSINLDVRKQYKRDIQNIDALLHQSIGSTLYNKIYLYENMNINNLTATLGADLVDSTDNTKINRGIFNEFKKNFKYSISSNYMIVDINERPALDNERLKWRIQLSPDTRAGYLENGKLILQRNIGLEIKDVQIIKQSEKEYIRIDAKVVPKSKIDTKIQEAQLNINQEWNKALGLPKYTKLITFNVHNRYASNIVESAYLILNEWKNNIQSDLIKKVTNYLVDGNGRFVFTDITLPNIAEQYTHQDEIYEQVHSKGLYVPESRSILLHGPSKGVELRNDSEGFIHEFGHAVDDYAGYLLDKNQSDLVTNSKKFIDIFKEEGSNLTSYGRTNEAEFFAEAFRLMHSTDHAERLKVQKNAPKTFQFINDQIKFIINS
VHR inh abs – VHR1 phosphatase inhibitors, primary screen, biochemical, absorbance, uHTS | recombinant VHR phosphatase, pNPP absorbance | inhibition, % at 13.3 µM | hit rate 0.52% among 290,000 | AID 1654, 2009; in the data active = inhibition above about 50%
Autofluor counter – counter-screen for toxin protease inhibitors: compound fluorescence; compound autofluorescence counterscreen, microsphere flow cytometry; hits give high values; fluorescence intensity (no concentration beside the values); hit rate 3.1% among 360,000; AID 624483; in the data active = fluorescence intensity above about 16000; inconclusive = no clear call, values can overlap the other calls
BoNT F protease – BoNT/F light chain protease inhibitors, primary screen, biochemical, flow cytometry, MLPCN library; Botulinum neurotoxin type F light chain protease (Clostridium botulinum); AID 588497, 2011; inhibition, % at 10 µM; Multiplex microsphere protease cleavage assay; hit rate 0.22% among 360,000; in the data active = inhibition above about 35%, passing the limit was not always enough; inconclusive = no clear call, values can overlap the other calls; note: plate controls were buffer without enzyme for full effect and enzyme alone for no effect
BoNT A protease – BoNT/A light chain protease inhibitors, primary screen, biochemical, flow cytometry, MLPCN library; multiplex microsphere protease substrate cleavage; inhibition, % at 10 µM; hit rate 0.17% among 360,000; note: plate controls were buffer without enzyme for full effect and enzyme alone for no effect
The depositor's hits bear a star; ? = inconclusive; . = no result given. An excerpt weighted towards active compounds, which were near 3.9% of everything screened. Cut-off read from the data, not from the text of the source, unless noted: active = inhibition above about 30%; inconclusive = no clear call, values can overlap the other calls; inactive = below that.

SMILES	SARS 3CLpro inh	Anthrax LF prot	VHR inh abs	Autofluor counter	BoNT F protease	BoNT A protease
Oc1ccc(N2CCN(CC(O)c3ccccc3)CC2)cc1 (stereo not given)	-5	-2	50*	3840	-18	-1
COc1ccc(CCNC(=O)CN(Cc2ccc(Cl)cc2)S(C)(=O)=O)cc1OC	-4	-15	20	4163	1	1
COc1ccc(CC(=O)Nc2ccc(C(=O)O)cc2NC(=O)Cc2ccc(OC)cc2)cc1	0	-1	57*	4179	4	-1
Cc1sc(-n2c(C)cc(/C=N/n3cnnc3)c2C)c(C#N)c1C	4	-6	28	22786*	-4	-2
O=C(O)CC1c2ccccc2CCN1S(=O)(=O)c1ccc(F)cc1 (stereo not given)	1	-1	-35	5376	5	0
CCCS(=O)(=O)NC(=O)C1(C)CCCN(C(=O)c2ccc(C#N)cc2)C1 (stereo not given)	.	-3	.	3462	3	0
CCOc1ccc(-c2noc(CCC(=O)NC3CCCCC3)n2)cc1OC	3	2	2	4085	14	1
COc1ccc(/C=N/N2CCN(Cc3ccc(C)cc3)CC2)cc1Br	-3	-6	19	4367	43*	-3
COc1ccccc1C1C(C(=O)NCc2ccccc2)=C(C)Nc2ncnn21 (stereo not given)	1	-10	4	5946	-2	0
Cc1ccc(C2=NN(CC(=O)O)C(=O)CC2)cc1	-2	3	6	3944	50*	3
COc1ccc(C(=O)c2c3ccccc3[n+]([O-])n2CCC(N)=O)cc1	.	1	.	3536	-3	0
CCCCCCC(=O)Nc1cc2c(C)cc(=O)oc2cc1C	2	4	4	3127	-6	1
COc1ccc(-c2ccc3oc(-c4ccc(OC)cc4)c(-c4cc(OC)c(OC)c(OC)c4)c3c2)cc1	.	8	.	3868	-1	1
CCOC(=O)N1CCN(c2cc(=O)n(-c3ccccc3Cl)c(=O)[nH]2)CC1	-3	0	28	4210	0	1
Nc1nnnn1/N=C/c1ccccc1Cl	.	2	.	3587	0	0
CC(C)NS(=O)(=O)c1ccc(CCC(=O)NCc2cccnc2)cc1	-4	4	-5	3322	-22	1
C[C@H](NC(=O)[C@@H]1Cc2ccccc2CN1C(=O)OC(C)(C)C)C(=O)NCc1ccco1	0	-2	19	5052	-3	2
Oc1ccc2ccccc2c1C1Nc2cccc3cccc(c23)N1	-4	-7	6	23653*	-10	-1
CCCCn1c(N)c(N(CC(C)C)C(=O)COC(=O)C2(c3ccccc3)CC2)c(=O)[nH]c1=O	.	-5	.	5733	-3	1
COc1ccc(S(=O)(=O)N(CC(=O)NCc2ccco2)c2ccccc2)cc1	1	1	-4	19214*	2	?
CCC(C)n1c(S(=O)(=O)O)nc2ccccc21 (stereo not given)	-4	1	22	22449*	1	-1
CC(=O)NC1(C(F)(F)F)NC(=O)N(C2CCCCC2)C1=O (stereo not given)	-4	-1	15	22952*	3	0
O=C(c1cc(-c2ccncc2)nc2ccccc12)N1CCN(c2ccccn2)CC1	3	-2	15	17502*	-8	-6
CCOC(=O)C(C)Oc1ccc2c(CC)cc(=O)oc2c1C (stereo not given)	3	-1	-2	2392	2	0
COc1ccc(CN2C[C@H](Cc3ccccc3)[C@@H](CC(=O)Nc3ccccc3)C2=O)cc1	7	.	20	.	.	.
SMILES	SARS 3CLpro inh	Anthrax LF prot	VHR inh abs	Autofluor counter	BoNT F protease	BoNT A protease
COc1ccc(CCCC(=O)NCc2ccccc2)cc1C	3	-1	-10	2451	-1	0
O=C(c1ccccc1)N1CCC(c2nc3c(nnn3Cc3ccco3)c(=O)[nH]2)CC1	1	-8	50*	4325	-12	0
CC(C)OC(=O)c1nnn(-c2nonc2N)c1CN1CCc2ccccc2C1	2	0	10	5610	-5	0
O=C(CN(C(=O)CCC(=O)Nc1ccccn1)c1cccc(F)c1)NCc1ccco1	-7	-1	28	5289	6	0
Cc1ccc(C(c2nnnn2C2CCCCC2)N(C)C2CCCCC2)cc1 (stereo not given)	-2	-1	16	7015	-3	0
Cc1cc(N2CCOCC2)cc(C)[n+]1[O-]	-4	-4	8	16435*	0	-1
Cc1cc(C)cc(NC(=O)CN(C)CC(=O)N(CC(C)C)c2c(N)n(CC(C)C)c(=O)[nH]c2=O)c1	.	-9	.	4972	-10	-1
Fc1cccc(CN2CCN(c3ncccn3)CC2)c1	2	3	-8	19248*	7	5
Cn1c(CN2CCCC2)nc2cc(NC(=O)C3CCCCC3)ccc21	0	1	44	17014*	0	0
Nn1c(COc2ccccc2F)nnc1SCC(=O)NC1CCS(=O)(=O)C1 (stereo not given)	.	-1	.	5140	2	1
COc1cccc(-c2nnc(SCc3cccnc3)o2)c1	-3	-2	-19	17724*	-7	-3
O=C(c1cc(COc2ccc3ncccc3c2)on1)N1CCC[C@H]1CO	-5	-6	53*	5564	2	2
CCOc1ccc(OCC)c(-c2c(=O)n(OCc3ccccc3Br)c3ccccc3[n+]2[O-])c1	-3	1	18	22784*	-3	0
Cn1c(=O)c2c(-c3ccccc3)n(-c3cc(Cl)c([N+](=O)[O-])cc3O)cc2n(C)c1=O	.	-20	.	21612*	-127	-18
O=C(C1CC(=O)N(C2CCCCCCC2)C1)N1CCC2(CC1)OCCO2 (stereo not given)	-5	0	-8	22759*	-10	-8
CCn1c(SCC(=O)Nc2ccc(C)cc2)nnc1-c1ccc(O)cc1	-1	-3	18	17034*	-5	-1
COc1ccc(NC(=O)Nc2cc(C)ccc2OC(F)F)c(OC)c1	-1	-6	2	22223*	1	2
CC1CCCCC1NC(=O)CN1CCC(NC(=O)C(C)(C)C)CC1 (stereo not given)	.	1	.	3670	3	0
OCCN(Cc1ccccc1)Cc1cccc(C(F)(F)F)c1	0	-2	-17	23013*	1	0
COC(=O)CCC(=O)NC1CC(C)(C)Cc2c1cnn2-c1ccccc1 (stereo not given)	-5	-11	57*	3305	4	-1
O=C(Nc1ccc(Cl)c(Cl)c1)c1csc(-c2ccccc2)n1	2	-3	25	16273*	-3	0
COc1ccccc1N1CCN(S(=O)(=O)c2ccc(Cl)s2)CC1	2	-2	8	8372	-3	0
CCCCN1CNC(=S)N(c2cc(C)ccc2C)C1	1	0	-21	21773*	-2	0
COc1ccc(CCNC(=S)NC(=O)c2cccc(Cl)c2)cc1OC	-2	?	-3	3811	7	1
O=C(NCc1ccccc1)c1ccc(S(=O)(=O)NCc2ccco2)cc1	1	-2	25	3552	-24	-1

High-throughput results deposited in PubChem BioAssay by several laboratories.
